Inhibition data for 56 molecules are collected here from PubChem BioAssay AID1259422 (The Scripps Research Institute Molecular Screening Center, 2018).

“And” between values parts separate entries of the source, which are not always exact repeats. Identical values can stand only once. Screen size: about 640,000 compounds; about 9,300 (1.5%) were called active. The sample as a whole holds a higher share of actives than the screen did. A number with no mark means an inactive call. Cut-off read from the data, not from the text of the source: active = inhibition above about 32%; inactive = the rest.

A short description of this assay: TEAD-YAP interaction inhibition, primary screen, TEAD-YAP interaction inhibitor project, luminescence, HEK-TIYL cells (AID 1259422).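 Note: 0% = median of test compound wells and 100% = reference inhibitor wells.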 Conditions: TEAD-Gal4/YAP UAS-luciferase luminescence, at 9.12 µM, stronger effect = higher value.
As for `CCN1C(=O)N/C(=C/c2ccccc2OCc2ccc(C(=O)O)cc2)C1=O`, the inhibition (usually the relative decrease from the control value, in per cent) is -1.26%.
The figure for `O=C(CSc1nc2ccccc2s1)NNC(=O)C1CCCO1` (stereo unspecified) is 1.6%; for `COc1ccc(-c2nc(C)cc(NCc3ccccc3)n2)cc1` it is -42.8%.
Take `CC(=O)Nc1cccc(-c2csc(C)n2)c1`: the inhibition is -2.27%.
As for `Cc1cc(/C=C2/C(=N)N3C=CSC3=NC2=O)c(C)n1-c1ccc(F)cc1`, the figure is 41.3% (active); as for `Cc1cc(C)cc(OCC(=O)Nc2sc3c(c2C(N)=O)CCCC3)c1`, -1.21%; as for `CN(C)c1ccc(NC(=O)CSc2nc3cc4c(cc3cc2C#N)OCCO4)cc1`, 66.1% (active).
The figure for `O=C(NCCc1ccc(Cl)cc1)c1ccc2c(=O)n(CCc3ccccc3)c(=S)[nH]c2c1` is 6.42%; for `COc1ccc(OC(C)C(=O)Nc2ccc3ccccc3c2)cc1` (stereo unspecified) it is 39.1% (active).
As for `O=C(Nc1ccccc1)c1ccc(CSc2ccc(Cl)cc2)cc1`, the figure is 1.08%.
Regarding `c1cc(-c2cncc(N3CCOCC3)c2)nc(Nc2ccc3c(c2)OCO3)n1`, the inhibition was 36.5% (active).
The figure for `COCC1=C(C(=O)OC)C(c2ccc(Cl)cc2Cl)n2ncnc2N1` (stereo unspecified) is -3.21%.
As for `CC(C)(C)NC(=O)c1cnn2c(C(F)(F)F)cc(-c3ccc(F)cc3)nc12`, the figure is 6.73%; as for `Nc1nnc(SCC(=O)NC2CCCc3ccccc32)s1` (stereo unspecified), 0.12%; as for `C=CCn1c(NCCCN(C)C)cc(=O)n(C)c1=O`, 1.12%.
For `CCCCSc1nnc2c(n1)OC(c1cccc(Cl)c1)Nc1ccccc1-2` (stereo unspecified), the inhibition is -39.8%.
The figure for `O=C(NC1CCCCC1)c1ccc(Cn2c(=S)[nH]c3cc4c(cc3c2=O)OCO4)cc1` is -6.89%.
As to `O=[N+]([O-])c1ccccc1S(=O)(=O)Nc1cccc2cccnc12`, the inhibition is 32.8% (active).
Regarding `O=C(Nc1ccc(Cl)c(S(=O)(=O)c2ccc(Cl)cc2)c1)c1cc(Br)cc(Br)c1O`, the inhibition was -6.46%.
The figure for `C[C@H]1O[C@@H](O[C@H]2[C@@H](O)C[C@H](O[C@H]3[C@@H](O)C[C@H](O[C@H]4CC[C@]5(C)C6C[C@@H](O)[C@]7(C)[C@@H](C8=CC(=O)OC8)CC[C@]7(O)C6CC[C@@H]5C4)O[C@@H]3C)O[C@@H]2C)C[C@H](O)[C@@H]1O` (stereo partly specified) is 99.7% (active) and 101% (active).
The figure for `CCOC(=O)N1CCN(c2cc(NCCO)c3c4c(onc24)-c2ccccc2C3=O)CC1` is 17.6%; for `COc1ccc(N2C(=O)CSC2c2ccc(C)cc2)cc1` (stereo unspecified) it is 1.91%.
The figure for `COc1cccc(NC(=S)NC(=O)CC(C)C)c1` is -50%; for `COc1ccc2nc3oc(C(=O)NC4CC4)cc3cc2c1` it is -62.4%.
Regarding `CCOc1ccc2nc(NC(=O)C3CC3)sc2c1`, the inhibition was -49.8%.
As to `O=C(c1cccc2nc3ccccc3nc12)N1CCCCCC1`, the inhibition is -1.97%.
As for `CCOC(=O)CC1NCC2c3ccccc3CCN2C1=O` (stereo unspecified), the figure is 2.64%; as for `Fc1ccc(Nc2ncnc3ccc(I)cc23)cc1`, 25.1%; as for `COc1ccccc1N1CCN(C(=O)c2n[nH]c(=O)c3ccccc23)CC1`, 59% (active).
The figure for `Cc1ccc2nc(-c3cccc(NC(=O)c4cc([N+](=O)[O-])ccc4Br)c3)oc2c1` is 6.62%; for `CC(C)N1CCC(N2CCN(Cc3nc(-c4ccccc4)cs3)CC2CCO)CC1` (stereo unspecified) it is -5.11%; for `CCCCN(CC)CCNC(=O)CCNC(=O)Cn1cnc2sc3c(c2c1=O)CCCC3` it is -4.71%.
With `COc1ccc2ncc(S(=O)(=O)c3ccc(C)cc3)c(N3CCOCC3)c2c1`, the inhibition is -1.64%.
For `COc1ccc(-c2noc(CCC(=O)N(C)C)n2)cc1`, the inhibition is -26.2%.
For the molecule `COC(=O)CCNc1ccc2c(c1)OCCO2`, the inhibition is 33.2% (active).
Take `Cc1ccc2oc(-c3ccc(C)c(N)c3)nc2c1`: the inhibition was 53.6% (active).
As for `Cc1ccc(NC(=O)C(=O)NCCC2CCCCN2S(=O)(=O)c2ccc(C)cc2)cc1` (stereo unspecified), the figure is 17.1%; as for `CCn1cc(C(=O)Nc2ccc(N3CCOCC3)cc2)c(=O)c2ccc(C)nc21`, -7.7%; as for `Cn1cc(-c2nc(Nc3ccc(-n4cnc(N5CCC(O)CC5)n4)cc3)ncc2Br)cn1`, 85.4% (active).
As for `Cc1nc2sccn2c1C(=O)NCc1cccc(Cl)c1`, the figure is 12.9%; as for `CC/C(=N/Nc1nnc2c(n1)[nH]c1ccccc12)c1ccccc1`, 0.16%; as for `CC1=C(C(=O)OCc2ccccc2)C(c2cccc(I)c2)C2=C(CC(C)(C)CC2=O)N1` (stereo unspecified), 6.12%.
As for `CCn1c(SCC(=O)N2CCc3ccccc32)nnc1-c1ccccc1`, the figure is -0.23%; as for `c1ccc2c(Nc3nc(NCCN4CCOCC4)c4ncn(-c5ccsc5)c4n3)nccc2c1`, 19.8%; as for `CCOc1ccc(Cl)cc1S(N)(=O)=O`, -4.54%.
With `COc1ccc2nc(/C(C#N)=C\c3ccc(N4CCOCC4)cc3)[nH]c2c1`, the inhibition is -25.6%.
As for `Cn1ncc(I)c1C(=O)N1CCc2ccccc2C1`, the figure is -9.15%; as for `Cc1ccc(CN2C(=O)CCC2CCNCc2cc3c(cc2Cl)OCO3)cc1F` (stereo unspecified), -1.93%.
The figure for `CCN(CC)C(=O)CSc1nc2ccsc2c(=O)n1CCc1ccccc1` is 16.3%; for `COc1ccc(CNc2nc(-c3ccccc3)nc3c2ncn3C(C)C)cc1` it is -3.1%; for `c1cn(-c2ccc(Nc3nc4ncnc(NC5CC5)c4[nH]3)cc2)cn1` it is 45.5% (active).
As for `CCCOc1ccc(/C=N/NC(=O)OC)c(O)c1`, the figure is -15.8%.
On to `CCN(CC)S(=O)(=O)c1ccc2nc(NC(=O)CC(C)C)sc2c1`, for which the inhibition is 42.2% (active).
As for `CCOC(=O)C1=C(C)N=c2s/c(=C/c3cc(Br)c(N4CCOCC4)o3)c(=O)n2C1c1ccc(OC)cc1` (stereo unspecified), the figure is 4.11%; as for `CC(=O)Oc1cccc(C(=O)Nc2ccc(C)c(C)c2)c1`, 62.5% (active); as for `O=C(N/N=C/c1ccc(O)cc1)c1ccc(N2Cc3ccccc3C2)cc1`, -17%.
